# High-throughput results as filed in PubChem BioAssay.
# NOTCH agonist – agonists of NOTCH signaling | NOTCH signaling luciferase reporter cells, luminescence | activation, % at 2.5 µM | hit rate 0.4% among 15,000; in the data active means activation above about 2.2%
# S1P1 ag – S1P1 (human) receptor agonism; P21453; S1P1 agonist cell-based reporter assay; activation, % at 4.5 µM; hit rate 1.5% among 16,000; in the data active means activation above about 80%
# rat GALR2 agon – agonists of rat galanin receptor 2 (GALR2); cell-based GALR2 agonist screen; activation, % at 10 µM; hit rate 0.5% among 16,000; AID 833; in the data active means activation above about 15%
# Starred values were filed as active, the others as inactive. Compounds with a hit are over-represented: about 2.2% of the library has one in this group of screens.
SMILES,NOTCH agonist,S1P1 ag,rat GALR2 agon
c1ccc(N2CCN(Cc3c[nH]c4ccccc34)CC2)cc1,0,1,-4
O=C1CC(C(=O)c2cccs2)CO1 (stereo not given),0,9,-5
N#CC(C#N)=NNc1ccc(C(F)(F)F)cc1,-1,115*,-14
FC(F)(F)c1ccc2c(c1)nnn2C1CCNCC1,-1,-2,-7
N#CC(C#N)=NNc1ccc(OC(F)(F)F)cc1,0,109*,-12
O/N=C\c1c[nH]c2ccccc12,0,18,-9
